The values that follow come from PMC4336329 (PLoS ONE, 2015).

About 14,000 (4.5%) of roughly 310,000 compounds showed an effect of 50% or more. The effect is printed as a negative number. The sample as a whole holds a higher share of strong results than the screen did.
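Also: peak tail current of the secondary pulse compared with the same well before compound.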

Chain of human ether-à-go-go-related gene (hERG) potassium channel (Q12809 whole entry, looked up): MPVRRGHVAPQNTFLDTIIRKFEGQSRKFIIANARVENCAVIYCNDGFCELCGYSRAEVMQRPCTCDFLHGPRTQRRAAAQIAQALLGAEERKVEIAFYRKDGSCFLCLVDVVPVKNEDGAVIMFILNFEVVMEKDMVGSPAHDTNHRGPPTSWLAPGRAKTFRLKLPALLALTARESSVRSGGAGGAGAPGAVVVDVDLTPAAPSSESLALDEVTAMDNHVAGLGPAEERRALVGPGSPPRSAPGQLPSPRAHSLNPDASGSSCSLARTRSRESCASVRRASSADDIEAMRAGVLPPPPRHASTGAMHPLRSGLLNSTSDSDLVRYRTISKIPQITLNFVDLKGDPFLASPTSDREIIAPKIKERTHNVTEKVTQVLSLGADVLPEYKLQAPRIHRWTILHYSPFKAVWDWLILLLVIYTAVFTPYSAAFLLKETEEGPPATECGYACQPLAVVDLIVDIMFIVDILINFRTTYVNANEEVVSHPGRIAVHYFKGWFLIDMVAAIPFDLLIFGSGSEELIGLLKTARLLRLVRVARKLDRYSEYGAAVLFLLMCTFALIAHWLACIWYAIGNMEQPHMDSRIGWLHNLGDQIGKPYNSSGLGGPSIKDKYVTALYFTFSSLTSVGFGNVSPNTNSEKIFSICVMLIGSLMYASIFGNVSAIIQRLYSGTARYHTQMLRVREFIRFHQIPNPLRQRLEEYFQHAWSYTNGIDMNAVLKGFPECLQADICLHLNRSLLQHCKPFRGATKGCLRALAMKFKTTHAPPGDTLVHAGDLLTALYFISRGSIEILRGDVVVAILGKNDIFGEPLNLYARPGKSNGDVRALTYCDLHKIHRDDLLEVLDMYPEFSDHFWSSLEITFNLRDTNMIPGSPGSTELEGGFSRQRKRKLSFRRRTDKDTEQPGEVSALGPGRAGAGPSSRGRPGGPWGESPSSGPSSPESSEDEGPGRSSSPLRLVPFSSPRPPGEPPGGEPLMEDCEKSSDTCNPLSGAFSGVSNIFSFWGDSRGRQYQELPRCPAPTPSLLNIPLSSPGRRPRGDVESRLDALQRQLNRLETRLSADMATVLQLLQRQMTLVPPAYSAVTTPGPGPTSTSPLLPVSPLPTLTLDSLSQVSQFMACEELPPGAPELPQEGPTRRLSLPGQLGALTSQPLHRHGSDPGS

This experiment addresses human ether-à-go-go-related gene (hERG) potassium channel (human, UniProt Q12809). Put plainly: primary screen, population patch clamp on CHO cells stably expressing hERG; higher = less effect of the substance.
Regarding `O=C(CSc1nc(=O)n(CCCN2CCOCC2)c2c1CCCC2)Nc1cccc(F)c1`, the “hERG current change (%, negative = inhibition) at 10uM” value is -56.2%.

On to `CN(C)C1=NCCN1CC1CCCCCC1`, for which the “hERG current change (%, negative = inhibition) at 10uM” value was -3.28%.

Turning to `ONC(=Nc1ccccc1)c1ccccc1Cl`, the “hERG current change (%, negative = inhibition) at 10uM” value was 2.37%.

Consider `CCOc1cc(-c2nc(C)c(C(C)=O)n2O)ccc1OCC(=O)Nc1ccccc1`, for which the “hERG current change (%, negative = inhibition) at 10uM” value was -0.49%.

Regarding `FC(F)(F)c1cnc(N2CCC(=NOCc3ccc(Cl)cc3)CC2)c(Cl)c1`, the “hERG current change (%, negative = inhibition) at 10uM” value was 29.6%.

For `N#Cc1ccsc1NC(=O)CN1CCN(c2ccccc2)CC1`, the “hERG current change (%, negative = inhibition) at 10uM” value is on record as 1.63%.

As to `Br.Cc1csc(=Nc2ccccc2)n1C`, the “hERG current change (%, negative = inhibition) at 10uM” value was -2.07%.

With `COc1ccc(C(C(=O)NCc2ccc(F)cc2)N(Cc2cccnc2)C(=O)c2snc(C(N)=O)c2N)cc1` (centres unmarked), the “hERG current change (%, negative = inhibition) at 10uM” value is reported as -62%.

On to `Cc1ccc(OCC(O)CN2CCc3ccccc3C2)c(C)c1.Cl` (centres unmarked), for which the “hERG current change (%, negative = inhibition) at 10uM” value is listed as -72.3%.

Take `Cc1c(C=O)c2ccccc2n1CC(=O)NCc1ccc2c(c1)OCO2`: the “hERG current change (%, negative = inhibition) at 10uM” value is listed as 21.8%.

Regarding `Cc1c(C(=O)N2CC(C)OC(C)C2)sc2nc(-c3ccccc3)cn12` (centres unmarked), the “hERG current change (%, negative = inhibition) at 10uM” value is -15.2%.

Turning to `CSc1cccc(NC(=O)c2cc(S(=O)(=O)N3CCc4ccccc43)cn2C)c1`, the “hERG current change (%, negative = inhibition) at 10uM” value is reported as -12.4%.

On to `O=C(C1CCCN(c2ncnc3c2nc2n3CCCCC2)C1)N1CCN(c2ccccc2)CC1` (centres unmarked), for which the “hERG current change (%, negative = inhibition) at 10uM” value is -74%.

Consider `CCN1C(=O)C(=Cc2c(C)n(CC(=O)NCC3CCCO3)c3ccccc23)C(=O)N(CC)C1=S` (centres unmarked), for which the “hERG current change (%, negative = inhibition) at 10uM” value is 27.5%.

Turning to `CC1(C)Cc2c(cnn2-c2ccccc2)C(NC(=O)c2ccoc2)C1` (centres unmarked), the “hERG current change (%, negative = inhibition) at 10uM” value is given as -93.4%.

As for `CN(Cc1ccc(F)cc1)Cc1nc(-c2cnccn2)no1`, the “hERG current change (%, negative = inhibition) at 10uM” value came to 13.7%.

As for `S=C(Nc1ccccc1)Nc1ccc(OCc2ccccc2)cc1`, the “hERG current change (%, negative = inhibition) at 10uM” value is on record as -0.702%.

Take `Cc1ccc(NN2C(=O)C=CC2=O)cc1`: the “hERG current change (%, negative = inhibition) at 10uM” value is listed as 0.632%.

Turning to `Cc1cc(C)n(-c2cc(N3CCN(S(=O)(=O)c4ccc(Br)cc4)CC3)ccc2[N+](=O)[O-])n1`, the “hERG current change (%, negative = inhibition) at 10uM” value is listed as -21.3%.

Take `Cc1cc(-c2nn(-c3ccccc3F)cc2CN(C)CC(O)CO)c(C)s1` (centres unmarked): the “hERG current change (%, negative = inhibition) at 10uM” value is on record as -22.3%.

Take `Cc1cccc(-n2cc(CN3CCN(C(=O)c4ncn[nH]4)CC3)c(-c3cccc(F)c3)n2)c1`: the “hERG current change (%, negative = inhibition) at 10uM” value is listed as -16.5%.

`CCOc1cccc(=O)c2c(C)n(Cc3ccco3)c(C)c12`: the “hERG current change (%, negative = inhibition) at 10uM” value was determined as -11.5%.

For the compound `O=C(CSc1ccccc1)Nc1nnc(C2CC2)s1`, the “hERG current change (%, negative = inhibition) at 10uM” value is on record as 16.9%.

As for `Cc1ccc(S(=O)(=O)NCCNc2ccc([N+](=O)[O-])cc2)cc1`, the “hERG current change (%, negative = inhibition) at 10uM” value worked out at -22.8%.

With `CNC(=O)COC(=O)c1ccccc1NC(=O)c1ccco1`, the “hERG current change (%, negative = inhibition) at 10uM” value is recorded as -52.1%.

`O=C(CNC(=O)c1cccs1)c1ccc(Br)cc1`: the “hERG current change (%, negative = inhibition) at 10uM” value was 12.2%.

`Cc1ccc(S(=O)(=O)NCc2c(-c3ccccc3)c3cc(Cl)ccc3[nH]c2=O)cc1`: the “hERG current change (%, negative = inhibition) at 10uM” value is 7.18%.

For the compound `CCOC(=O)c1cc(C)sc1NC(=O)CN1CCN(C(=O)C2CCCO2)CC1` (centres unmarked), the “hERG current change (%, negative = inhibition) at 10uM” value was -31%.

As for `COC(=O)c1sc(S(=O)(=O)NCc2ccccc2)c(C(=O)OC)c1C`, the “hERG current change (%, negative = inhibition) at 10uM” value was -50.4%.

`CC(C)CC(=O)Nc1ccccc1-c1nnn(CC(=O)N2CCc3ccccc3C2)n1`: the “hERG current change (%, negative = inhibition) at 10uM” value came to -37.3%.

As to `CC1CCCN(CCSc2ccc(Cl)cc2)C1.O=C(O)C(=O)O` (centres unmarked), the “hERG current change (%, negative = inhibition) at 10uM” value came to -41.3%.

Turning to `Cn1cccc1Cc1nnc(SCC(=O)NCCc2ccccc2)n1-c1ccc(F)cc1`, the “hERG current change (%, negative = inhibition) at 10uM” value was -21.6%.

Consider `CCOC(=O)C1CCN(C(=O)c2cc(S(=O)(=O)N3CCc4ccccc43)ccc2OC)CC1`, for which the “hERG current change (%, negative = inhibition) at 10uM” value was -60.3%.

Take `Clc1ccc2c(NCc3ccccc3)ccnc2c1`: the “hERG current change (%, negative = inhibition) at 10uM” value was -45.5%.

For the compound `CCOC(=O)c1cc(C)n(S(=O)(=O)c2ccc(C)cc2)c1C`, the “hERG current change (%, negative = inhibition) at 10uM” value is -2.18%.

Consider `COC(=O)CCCc1nc2ccccc2s1`, for which the “hERG current change (%, negative = inhibition) at 10uM” value is reported as 8.7%.

On to `COc1cccc(C(=O)NC(=S)Nc2ccc3[nH]c(=O)[nH]c3c2)c1`, for which the “hERG current change (%, negative = inhibition) at 10uM” value is listed as -70.3%.

`O=C(Nc1cccc(S(=O)(=O)N2CCCCCC2)c1)C1CCC1`: the “hERG current change (%, negative = inhibition) at 10uM” value was -57.4%.

As for `CC(=O)c1ccc(N2CCN(C(=O)C3CCCN(c4ncnc5c4nc4n5CCCCC4)C3)CC2)cc1` (centres unmarked), the “hERG current change (%, negative = inhibition) at 10uM” value is listed as -75.4%.

With `c1ccc(N2CCN(CC3CCCCC3)CC2)cc1`, the “hERG current change (%, negative = inhibition) at 10uM” value turned out to be 9.61%.

For `CCCN1CCN(CC(=O)Nc2cc(OCC)ccc2OCC)CC1.Cl`, the “hERG current change (%, negative = inhibition) at 10uM” value is recorded as -57.6%.

Consider `CCOc1ccc(S(=O)(=O)N2CCC(C(=O)NCc3cccnc3)CC2)cc1`, for which the “hERG current change (%, negative = inhibition) at 10uM” value was -27.1%.

Consider `CC(C)(C)C(=O)COC(=O)c1cc(-c2ccncc2)nc2ccccc12`, for which the “hERG current change (%, negative = inhibition) at 10uM” value is recorded as -8.43%.

With `Cc1[nH]c(C)c(S(=O)(=O)N2CCN(c3cccc(Cl)c3)CC2)c1C(=O)N1CCCC1`, the “hERG current change (%, negative = inhibition) at 10uM” value came to -6.94%.

Take `Cc1ccc(N2CCN(c3ccc(NC(=O)CCC(=O)O)cc3)CC2)cc1`: the “hERG current change (%, negative = inhibition) at 10uM” value amounted to 19.6%.

Take `N=c1c2c(-c3ccccc3)c(-c3ccccc3)n(Cc3ccco3)c2ncn1CCCN1CCOCC1`: the “hERG current change (%, negative = inhibition) at 10uM” value is on record as -84.9%.

As for `CC(=O)c1cccc(NC(=O)c2ccc(Br)o2)c1`, the “hERG current change (%, negative = inhibition) at 10uM” value is given as -1.49%.
